# Laboratory results published in the supplement of paper PMC8975748.
# Where a name gives a salt, the structure may show the parent alone.
# Tested on: Saccharomyces cerevisiae BY4741 SeMeCo community
# Experiment: z-score of subpopulation abundance vs DMSO median, subpopulation auxotrophic for M; higher = larger share of this subpopulation than in DMSO controls
# Conditions: 10 µM; 24 h; SM minimal medium; subpopulation (auxotrophy): M
# Experimental: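 Fluorescent four-plasmid SeMeCo (self-establishing metabolically cooperating S. cerevisiae BY4741 community; plasmids pH-mRuby2, pL-mWasabi, pU-eCFP, pM-TagRFP657) was grown 24 h in minimal SM medium with each Selleck FDA-approved drug at 10 µM in 384-well plates. Cells were fixed and imaged by high-content confocal microscopy. For each auxotrophic subpopulation (and the prototroph), a z-score gives the deviation from the DMSO vehicle-control population median.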
row,SMILES,z-score of subpopulation abundance
1,CCN(C)C(=O)Oc1cccc([C@H](C)N(C)C)c1 [Rivastigmine Tartrate],-0.28
2,CNC1CC(N)C(O)C(OC2OC(CO)C(O)C3OC4(OC(C(N)CO)C(O)C(O)C4O)OC23)C1O (stereo not given) [Hygromycin B],-0.9
3,COc1cc2c(cc1OC)C1CC(=O)C(CC(C)C)CN1CC2 (stereo not given) [Tetrabenazine (Xenazine)],0.98
4,O=C(O[C@H]1C[N+]2(CCCOc3ccccc3)CCC1CC2)C(O)(c1cccs1)c1cccs1 [Aclidinium Bromide],0.23
5,CC1(C)SC2C(N)C(=O)N2C1C(=O)O (stereo not given) [6-Aminopenicillanic acid],0.22
6,COc1ccc2c(c1)[C@]13CCCC[C@@H]1[C@H](C2)N(C)CC3 [Dextromethorphan hydrobromide hydrate],0.1
7,Oc1cc(Cl)ccc1Oc1ccc(Cl)cc1Cl [Triclosan],-4.35
8,CN[C@@H]1[C@@H](O)[C@@H](O[C@@H]2[C@@H](O)[C@H](O[C@H]3O[C@H]([C@@H](C)O)[C@@H](O)[C@H](O)[C@H]3N)[C@@H](N)C[C@H]2N)OC[C@]1(C)O [Geneticin (G418 Sulfate)],-0.27
9,CN[C@@H]1[C@@H](O)[C@@H](O[C@@H]2[C@@H](O)[C@H](O[C@H]3O[C@H](CN)CC[C@H]3N)[C@@H](N)C[C@H]2N)OC[C@]1(C)O.CN[C@@H]1[C@@H](O)[C@@H](O[C@@H]2[C@@H](O)[C@H](O[C@H]3O[C@H]([C@@H](C)N)CC[C@H]3N)[C@@H](N)C[C@H]2N)OC[C@]1(C)O.CN[C@@H]1[C@@H](O)[C@@H](O[C@@H]2[C@@H](O)[C@H](O[C@H]3O[C@H]([C@@H](C)NC)CC[C@H]3N)[C@@H](N)C[C@H]2N)OC[C@]1(C)O [Gentamicin Sulfate],-0.59
10,COC(=O)C1=CCCN(C)C1 [Arecoline HBr],0.3
11,CCOC(=O)Nc1ccc(NCc2ccc(F)cc2)cc1N [Retigabine],0.51
12,CN1[C@@H]2CC[C@H]1C[C@@H](OC(=O)C(CO)c1ccccc1)C2 (stereo not given in full) [Atropine sulfate monohydrate],-0.25
13,Cn1cc(C2=C(c3cn(C4CCN(Cc5ccccn5)CC4)c4ccccc34)C(=O)NC2=O)c2ccccc21,-1.26
14,O=c1[nH]c2ccccc2n1CCCN1CCC(n2c(=O)[nH]c3cc(Cl)ccc32)CC1 [Domperidone],0.22
15,C=C[C@H]1CN2CC[C@H]1C[C@H]2[C@H](O)c1ccnc2ccccc12 [Cinchonidine],0.23
16,O=[N+]([O-])C(Br)(CO)CO [Bronopol],0.51
17,CCN(C)C(=O)Oc1cccc([C@H](C)N(C)C)c1 [Rivastigmine],1.32
18,"NCC(O)c1ccc(O)cc1 (racemic) [(+,-)-Octopamine HCl]",0.19
19,CN(C)[C@@H]1C(=O)C(C(N)=O)=C(O)[C@@]2(O)C(=O)C3=C(O)c4c(O)cccc4[C@@](C)(O)[C@H]3[C@H](O)[C@@H]12 [Oxytetracycline Dihydrate],-1.02
20,COc1ccc2[nH]cc(CCN)c2c1 [5-Methoxytryptamine],0.64

row,SMILES,z-score of subpopulation abundance
1,NCCc1c[nH]c2ccc(O)cc12 [Serotonin HCl],0.15
2,C[C@@H]1CC[C@H]2[C@@H](C)C(=O)O[C@@H]3O[C@@]4(C)CC[C@@H]1[C@]32OO4 [Artemisinin],-4.51
3,CCCN1C[C@H](CSC)C[C@@H]2c3cccc4[nH]cc(c34)C[C@H]21 [Pergolide Mesylate],-0.05
4,C[N+](C)(C)CCCCCCCCCC[N+](C)(C)C [Decamethonium Bromide],-0.44
5,CCOC(=O)Nc1ccc(NCc2ccc(F)cc2)cc1N [Retigabine 2HCl],0.27
6,CC[C@H]1[C@@H]2C[C@H]3[C@@H]4N(C)c5ccccc5[C@]45C[C@@H]([C@@H]2[C@H]5O)N3[C@@H]1O [Ajmaline],0.82
7,C[N+]1(C)[C@@H]2C[C@@H](OC(=O)[C@H](CO)c3ccccc3)C[C@H]1[C@@H]1O[C@@H]12 [Methscopolamine],-0.33
8,Cc1cc(C(C#N)c2ccc(Cl)cc2)c(Cl)cc1NC(=O)c1cc(I)cc(I)c1O (stereo not given) [Closantel],1.17
9,CC(C)=CCOc1c2occc2cc2ccc(=O)oc12 [Imperatorin],1.13
10,NC(=O)CN1CCCC1=O [Piracetam],1.48
11,Nc1nc(N)nc(NC2CC2)n1 [Cyromazine],0.95
12,C[CH2][Hg][S]c1ccccc1C(=O)[O-].[Na+] [Thimerosal],-0.95
13,COc1ccc(C(CN(C)C)C2(O)CCCCC2)cc1 (stereo not given) [Venlafaxine],-0.73
14,CCN1CC2(OC(=O)c3ccccc3NC(C)=O)CCC(OC)C34C1C(CC23)C1(O)CC(OC)C2CC4C1(O)C2OC (stereo not given) [Lappaconitine],0.06
15,CN1c2ccccc2C(NCCCCCCC(=O)O)c2ccc(Cl)cc2S1(=O)=O (stereo not given) [Tianeptine sodium],0.9
16,CN1[C@@H]2C[C@@H](OC(=O)[C@H](CO)c3ccccc3)C[C@H]1[C@@H]1O[C@@H]12 [Scopolamine HBr],-0.04
17,N[C@@H]1C[C@H]1c1ccccc1 [Tranylcypromine (2-PCPA) HCl],-0.13
18,CN(C)C(=O)Oc1cccc([N+](C)(C)C)c1 [Neostigmine Bromide],0.29
19,C[N+]12CCC(CC1)C(OC(=O)C(O)(c1ccccc1)c1ccccc1)C2 (stereo not given) [Clidinium Bromide],-0.85
20,CC[C@@]1(O)C(=O)OCc2c1cc1n(c2=O)Cc2cc3ccccc3nc2-1 [Camptothecin],1.3
